# Test results from publication PMC7862700, “An all-to-all approach to the identification of sequence-specific readers for epigenetic DNA modifications on cytosine”.
# Legend:
# Assay in all cases: DAPPL (digital affinity profiling via proximity ligation, sequencing); 10 mM Tris-HCl pH 7.5, 50 mM NaCl, 1 mM DTT, 4% glycerol, room temperature, 30 min; GST-TFs on glutathione beads, 16-mer random dsDNA library, 0.1% formaldehyde crosslink after washing; high values mean tight binding
# Conditions in all cases: protein: recombinant; tags: N-terminal GST; dsDNA, one strand shown
# ETV5 = ETV5 (Homo sapiens, UniProt P41161 1-510)
# How it was run: (§1)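 Yeast served to express human transcription factors as GST fusions, which were then captured on glutathione beads and labelled with DNA barcodes. Pooled with a tag-only sample, they were incubated with 200 nmole of a 16-mer random double-stranded DNA library for 30 min at room temperature in Tris/NaCl/DTT/glycerol buffer, washed, crosslinked with 0.1% formaldehyde, ligated by proximity, amplified by PCR and sequenced. Dividing each hexamer's read frequency for a factor by its frequency for the tag-only sample gives the binding signal.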
# SPIC = molecular target: T1, SPIC (Homo sapiens, UniProt Q8N5J4 1-248)
# T1 sequence: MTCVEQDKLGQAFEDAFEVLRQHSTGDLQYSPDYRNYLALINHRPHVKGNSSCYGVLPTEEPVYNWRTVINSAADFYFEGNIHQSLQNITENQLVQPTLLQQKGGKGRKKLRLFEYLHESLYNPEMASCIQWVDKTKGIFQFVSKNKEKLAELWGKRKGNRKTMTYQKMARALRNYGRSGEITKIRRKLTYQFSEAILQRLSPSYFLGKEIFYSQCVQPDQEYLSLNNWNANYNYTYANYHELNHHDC
# How it was run: as §1
# ELF4 = ELF4 (Homo sapiens, UniProt Q99607 1-663)
# How it was run: as §1
# ELK4 = molecular target: T2, ELK4 (Homo sapiens, UniProt P28324-2 1-405)
# T2 sequence: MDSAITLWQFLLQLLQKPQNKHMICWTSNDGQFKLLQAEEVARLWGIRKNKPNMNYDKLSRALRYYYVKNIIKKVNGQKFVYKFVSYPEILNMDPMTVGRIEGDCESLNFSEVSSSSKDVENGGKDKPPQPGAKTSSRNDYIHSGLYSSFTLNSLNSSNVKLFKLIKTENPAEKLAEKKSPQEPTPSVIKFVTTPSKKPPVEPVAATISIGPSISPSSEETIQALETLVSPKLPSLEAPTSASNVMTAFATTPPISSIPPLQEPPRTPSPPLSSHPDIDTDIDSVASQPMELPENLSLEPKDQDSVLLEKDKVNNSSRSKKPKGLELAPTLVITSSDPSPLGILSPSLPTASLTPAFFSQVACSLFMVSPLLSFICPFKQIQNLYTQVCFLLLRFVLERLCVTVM
# How it was run: as §1
# ETV2 = molecular target: T3, ETV2 (Homo sapiens, UniProt O00321 1-342)
# T3 sequence: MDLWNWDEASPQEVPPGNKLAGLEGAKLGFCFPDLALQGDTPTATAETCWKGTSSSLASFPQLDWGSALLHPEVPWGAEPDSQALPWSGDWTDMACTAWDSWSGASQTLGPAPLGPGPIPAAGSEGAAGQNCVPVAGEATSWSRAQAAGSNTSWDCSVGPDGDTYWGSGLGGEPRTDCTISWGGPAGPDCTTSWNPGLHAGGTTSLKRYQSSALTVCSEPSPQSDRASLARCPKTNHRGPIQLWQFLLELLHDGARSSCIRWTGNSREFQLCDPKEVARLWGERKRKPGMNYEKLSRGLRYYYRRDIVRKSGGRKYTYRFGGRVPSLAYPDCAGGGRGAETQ
# How it was run: as §1
# ELF3 = molecular target: T4, ELF3 (Homo sapiens, UniProt P78545 1-371)
# T4 sequence: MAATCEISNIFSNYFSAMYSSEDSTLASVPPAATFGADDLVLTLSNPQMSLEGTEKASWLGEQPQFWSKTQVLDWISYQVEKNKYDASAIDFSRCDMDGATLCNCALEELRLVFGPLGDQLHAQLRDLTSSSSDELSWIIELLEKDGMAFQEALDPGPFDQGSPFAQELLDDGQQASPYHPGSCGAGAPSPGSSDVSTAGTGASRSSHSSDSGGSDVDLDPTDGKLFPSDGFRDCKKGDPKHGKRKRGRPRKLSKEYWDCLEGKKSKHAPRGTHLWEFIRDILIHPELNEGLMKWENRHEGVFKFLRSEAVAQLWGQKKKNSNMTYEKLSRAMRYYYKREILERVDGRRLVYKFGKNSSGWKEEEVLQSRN
# How it was run: as §1
# ETV1 = ETV1 (Homo sapiens, UniProt P50549 1-477)
# How it was run: as §1
# ERF = molecular target: T5, ERF (Homo sapiens, UniProt P50548 1-548)
# T5 sequence: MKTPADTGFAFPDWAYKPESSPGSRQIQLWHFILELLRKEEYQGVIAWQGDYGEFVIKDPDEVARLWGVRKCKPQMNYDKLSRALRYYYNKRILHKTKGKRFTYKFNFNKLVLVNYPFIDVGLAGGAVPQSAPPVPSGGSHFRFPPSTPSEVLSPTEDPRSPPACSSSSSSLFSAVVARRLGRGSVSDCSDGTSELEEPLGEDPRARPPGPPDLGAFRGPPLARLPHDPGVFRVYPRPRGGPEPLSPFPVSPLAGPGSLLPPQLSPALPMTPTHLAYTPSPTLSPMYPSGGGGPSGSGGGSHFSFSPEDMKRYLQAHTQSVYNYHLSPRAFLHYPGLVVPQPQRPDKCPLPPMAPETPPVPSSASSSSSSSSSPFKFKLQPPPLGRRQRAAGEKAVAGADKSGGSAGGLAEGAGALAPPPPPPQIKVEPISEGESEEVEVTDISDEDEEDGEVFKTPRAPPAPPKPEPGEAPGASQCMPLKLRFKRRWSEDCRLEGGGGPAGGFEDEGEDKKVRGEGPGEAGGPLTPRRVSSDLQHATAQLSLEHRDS
# How it was run: as §1
# ETV3L = molecular target: T6, ETV3L (Homo sapiens, UniProt Q6ZN32 1-361)
# T6 sequence: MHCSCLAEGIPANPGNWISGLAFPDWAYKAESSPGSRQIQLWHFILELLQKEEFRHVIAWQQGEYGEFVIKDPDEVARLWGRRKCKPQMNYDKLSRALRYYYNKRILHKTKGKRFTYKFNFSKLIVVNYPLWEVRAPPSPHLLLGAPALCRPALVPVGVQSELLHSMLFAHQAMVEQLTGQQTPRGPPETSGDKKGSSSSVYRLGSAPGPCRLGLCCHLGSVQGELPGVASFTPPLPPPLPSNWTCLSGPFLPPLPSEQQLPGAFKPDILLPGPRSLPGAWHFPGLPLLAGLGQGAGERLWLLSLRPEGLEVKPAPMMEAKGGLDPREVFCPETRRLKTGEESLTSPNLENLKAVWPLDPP
# How it was run: as §1
# ETS2 = molecular target: T7, ETS2 (Homo sapiens, UniProt P15036 1-469)
# T7 sequence: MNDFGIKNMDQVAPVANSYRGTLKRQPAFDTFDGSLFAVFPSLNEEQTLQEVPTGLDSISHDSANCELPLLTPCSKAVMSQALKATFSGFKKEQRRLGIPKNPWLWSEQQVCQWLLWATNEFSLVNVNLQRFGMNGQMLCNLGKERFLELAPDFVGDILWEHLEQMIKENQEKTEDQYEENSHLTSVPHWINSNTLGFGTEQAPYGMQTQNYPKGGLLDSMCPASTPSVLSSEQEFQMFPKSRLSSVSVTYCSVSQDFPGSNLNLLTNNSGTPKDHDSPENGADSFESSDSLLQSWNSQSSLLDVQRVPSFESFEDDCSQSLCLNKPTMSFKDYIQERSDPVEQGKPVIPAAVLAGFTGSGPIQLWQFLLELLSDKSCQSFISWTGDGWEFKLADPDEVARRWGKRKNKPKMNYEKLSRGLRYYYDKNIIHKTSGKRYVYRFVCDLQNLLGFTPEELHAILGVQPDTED
# How it was run: as §1
# SPDEF = molecular target: T8, SPDEF (Homo sapiens, UniProt O95238 1-335)
# T8 sequence: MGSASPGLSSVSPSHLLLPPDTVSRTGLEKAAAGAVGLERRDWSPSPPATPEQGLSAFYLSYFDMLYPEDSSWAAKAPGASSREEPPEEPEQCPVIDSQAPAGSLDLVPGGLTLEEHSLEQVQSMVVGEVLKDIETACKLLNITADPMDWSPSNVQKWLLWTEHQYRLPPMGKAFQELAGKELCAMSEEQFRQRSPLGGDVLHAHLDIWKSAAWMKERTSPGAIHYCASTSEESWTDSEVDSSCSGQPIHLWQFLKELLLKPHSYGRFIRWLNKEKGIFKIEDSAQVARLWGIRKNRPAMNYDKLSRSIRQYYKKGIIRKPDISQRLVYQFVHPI
# How it was run: as §1
# ETV7 = molecular target: T9, ETV7 (Homo sapiens, UniProt Q9Y603 1-341)
# T9 sequence: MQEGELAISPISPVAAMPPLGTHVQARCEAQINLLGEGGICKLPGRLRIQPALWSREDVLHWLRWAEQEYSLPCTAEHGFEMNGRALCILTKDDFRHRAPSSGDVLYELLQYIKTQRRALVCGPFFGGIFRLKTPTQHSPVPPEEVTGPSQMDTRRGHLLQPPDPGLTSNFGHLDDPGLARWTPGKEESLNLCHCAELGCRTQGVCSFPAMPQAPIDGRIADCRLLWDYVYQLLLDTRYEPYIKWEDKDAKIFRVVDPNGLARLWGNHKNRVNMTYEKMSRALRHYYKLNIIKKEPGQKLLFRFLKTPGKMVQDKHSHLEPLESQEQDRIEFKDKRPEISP
# How it was run: as §1
# ETV3 = molecular target: T10, ETV3 (Homo sapiens, UniProt P41162-2 1-143)
# T10 sequence: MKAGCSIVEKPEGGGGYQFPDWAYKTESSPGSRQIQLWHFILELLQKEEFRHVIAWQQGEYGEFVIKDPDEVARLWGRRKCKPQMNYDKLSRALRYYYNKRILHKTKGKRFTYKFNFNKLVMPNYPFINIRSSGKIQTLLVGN
# How it was run: as §1
# ETV6 = ETV6 (Homo sapiens, UniProt P41212 1-452)
# How it was run: as §1
# FEV = molecular target: T11, FEV (Homo sapiens, UniProt Q99581 1-238)
# T11 sequence: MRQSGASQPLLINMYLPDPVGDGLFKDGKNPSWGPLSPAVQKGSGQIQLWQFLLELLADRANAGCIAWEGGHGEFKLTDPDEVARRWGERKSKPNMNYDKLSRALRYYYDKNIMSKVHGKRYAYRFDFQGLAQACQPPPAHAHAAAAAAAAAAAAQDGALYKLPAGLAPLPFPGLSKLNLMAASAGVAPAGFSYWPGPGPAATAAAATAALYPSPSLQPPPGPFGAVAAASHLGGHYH
# How it was run: as §1
# ELF5 = molecular target: T12, ELF5 (Homo sapiens, UniProt Q9UKW6-2 1-255)
# T12 sequence: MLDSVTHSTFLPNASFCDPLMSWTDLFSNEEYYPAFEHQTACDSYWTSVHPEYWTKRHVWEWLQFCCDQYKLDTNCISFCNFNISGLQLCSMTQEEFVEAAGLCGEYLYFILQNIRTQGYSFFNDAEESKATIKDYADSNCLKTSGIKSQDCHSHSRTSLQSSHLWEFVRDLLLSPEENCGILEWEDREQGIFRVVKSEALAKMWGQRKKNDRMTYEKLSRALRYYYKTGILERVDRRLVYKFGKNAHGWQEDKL
# How it was run: as §1
# Sequence of ETV1 (P50549 whole entry): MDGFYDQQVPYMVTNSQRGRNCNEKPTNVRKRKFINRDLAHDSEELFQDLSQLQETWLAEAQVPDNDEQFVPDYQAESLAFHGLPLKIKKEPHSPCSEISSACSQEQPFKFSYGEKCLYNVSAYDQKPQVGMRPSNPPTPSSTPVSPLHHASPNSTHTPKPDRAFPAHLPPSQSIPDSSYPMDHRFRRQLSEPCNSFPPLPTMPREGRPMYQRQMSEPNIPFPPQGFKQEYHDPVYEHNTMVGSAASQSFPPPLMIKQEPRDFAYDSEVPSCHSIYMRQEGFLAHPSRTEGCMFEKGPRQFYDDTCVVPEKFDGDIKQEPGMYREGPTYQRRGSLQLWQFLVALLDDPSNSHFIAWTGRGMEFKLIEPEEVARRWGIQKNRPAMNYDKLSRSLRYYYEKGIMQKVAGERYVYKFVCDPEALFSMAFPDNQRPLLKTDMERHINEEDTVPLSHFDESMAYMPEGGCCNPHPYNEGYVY
# Sequence of ETV5 (P41161 whole entry, the tested form may be a part): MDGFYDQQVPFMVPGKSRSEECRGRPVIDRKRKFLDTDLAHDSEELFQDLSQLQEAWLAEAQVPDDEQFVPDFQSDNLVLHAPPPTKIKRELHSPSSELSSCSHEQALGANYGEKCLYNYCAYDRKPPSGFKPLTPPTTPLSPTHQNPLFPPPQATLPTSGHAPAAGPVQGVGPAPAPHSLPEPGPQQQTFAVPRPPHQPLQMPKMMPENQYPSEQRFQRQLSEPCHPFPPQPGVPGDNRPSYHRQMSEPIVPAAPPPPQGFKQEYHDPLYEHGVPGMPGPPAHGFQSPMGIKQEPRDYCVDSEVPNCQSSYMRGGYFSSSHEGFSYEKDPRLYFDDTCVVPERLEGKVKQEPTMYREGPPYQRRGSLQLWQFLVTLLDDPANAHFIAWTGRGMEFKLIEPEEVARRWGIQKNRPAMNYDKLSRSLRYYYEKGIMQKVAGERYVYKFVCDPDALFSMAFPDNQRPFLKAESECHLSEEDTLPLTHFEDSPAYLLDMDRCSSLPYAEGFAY
# Sequence of ELF4 (Q99607 whole entry): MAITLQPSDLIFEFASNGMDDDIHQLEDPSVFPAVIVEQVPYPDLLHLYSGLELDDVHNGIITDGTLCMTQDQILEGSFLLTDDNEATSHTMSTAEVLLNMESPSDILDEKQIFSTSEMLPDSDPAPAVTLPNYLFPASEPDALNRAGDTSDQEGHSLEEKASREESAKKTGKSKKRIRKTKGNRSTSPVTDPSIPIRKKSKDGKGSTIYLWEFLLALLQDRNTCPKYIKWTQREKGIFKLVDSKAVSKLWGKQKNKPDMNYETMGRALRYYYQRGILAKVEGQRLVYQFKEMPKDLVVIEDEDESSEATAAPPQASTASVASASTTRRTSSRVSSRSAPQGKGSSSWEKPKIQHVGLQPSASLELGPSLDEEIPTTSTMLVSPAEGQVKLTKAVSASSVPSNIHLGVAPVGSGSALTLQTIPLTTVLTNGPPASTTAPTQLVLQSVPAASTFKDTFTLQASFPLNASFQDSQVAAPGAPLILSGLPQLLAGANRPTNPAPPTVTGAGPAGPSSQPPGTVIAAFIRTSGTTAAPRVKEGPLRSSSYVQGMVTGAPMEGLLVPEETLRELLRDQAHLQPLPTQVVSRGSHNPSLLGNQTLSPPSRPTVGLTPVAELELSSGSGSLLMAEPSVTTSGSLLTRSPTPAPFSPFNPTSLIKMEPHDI
# Sequence of ETV6 (P41212 whole entry): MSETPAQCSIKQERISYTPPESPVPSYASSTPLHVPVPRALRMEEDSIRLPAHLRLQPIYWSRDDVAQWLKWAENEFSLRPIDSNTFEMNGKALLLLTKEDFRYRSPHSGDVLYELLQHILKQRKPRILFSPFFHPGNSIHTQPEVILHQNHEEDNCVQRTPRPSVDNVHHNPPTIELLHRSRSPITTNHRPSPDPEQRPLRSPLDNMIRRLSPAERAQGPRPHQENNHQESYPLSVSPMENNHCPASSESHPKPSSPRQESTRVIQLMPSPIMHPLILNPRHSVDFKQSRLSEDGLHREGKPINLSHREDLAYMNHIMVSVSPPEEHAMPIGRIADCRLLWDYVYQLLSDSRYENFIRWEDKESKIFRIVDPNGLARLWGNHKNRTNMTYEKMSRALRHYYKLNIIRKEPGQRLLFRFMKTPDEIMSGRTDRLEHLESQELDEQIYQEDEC
Sequence,binding signal (ETV5),binding signal (SPIC),binding signal (ELF4),binding signal (ELK4),binding signal (ETV2),binding signal (ELF3),binding signal (ETV1),binding signal (ERF),binding signal (ETV3L),binding signal (ETS2),binding signal (SPDEF),binding signal (ETV7),binding signal (ETV3),binding signal (ETV6),binding signal (FEV),binding signal (ELF5)
CAATAG,"1.11 fold enrichment (6-mer frequency, TF over GST control)","1.07 fold enrichment (6-mer frequency, TF over GST control)","1.09 fold enrichment (6-mer frequency, TF over GST control)","1.15 fold enrichment (6-mer frequency, TF over GST control)","1.01 fold enrichment (6-mer frequency, TF over GST control)","1.2 fold enrichment (6-mer frequency, TF over GST control)","1.02 fold enrichment (6-mer frequency, TF over GST control)","1.21 fold enrichment (6-mer frequency, TF over GST control)","1.02 fold enrichment (6-mer frequency, TF over GST control)","1.08 fold enrichment (6-mer frequency, TF over GST control)","1.08 fold enrichment (6-mer frequency, TF over GST control)","1.11 fold enrichment (6-mer frequency, TF over GST control)","1.09 fold enrichment (6-mer frequency, TF over GST control)","1.12 fold enrichment (6-mer frequency, TF over GST control)",,
GGCCTC,"1.15 fold enrichment (6-mer frequency, TF over GST control)","1.01 fold enrichment (6-mer frequency, TF over GST control)","1.12 fold enrichment (6-mer frequency, TF over GST control)","1.17 fold enrichment (6-mer frequency, TF over GST control)","1.17 fold enrichment (6-mer frequency, TF over GST control)","1.05 fold enrichment (6-mer frequency, TF over GST control)","1.07 fold enrichment (6-mer frequency, TF over GST control)","1.12 fold enrichment (6-mer frequency, TF over GST control)","1.12 fold enrichment (6-mer frequency, TF over GST control)","1.09 fold enrichment (6-mer frequency, TF over GST control)","1.08 fold enrichment (6-mer frequency, TF over GST control)","1.05 fold enrichment (6-mer frequency, TF over GST control)","1.1 fold enrichment (6-mer frequency, TF over GST control)","1.09 fold enrichment (6-mer frequency, TF over GST control)","1.07 fold enrichment (6-mer frequency, TF over GST control)",
CGACGC,"1.07 fold enrichment (6-mer frequency, TF over GST control)","1.09 fold enrichment (6-mer frequency, TF over GST control)","1.09 fold enrichment (6-mer frequency, TF over GST control)","1.07 fold enrichment (6-mer frequency, TF over GST control)","1.16 fold enrichment (6-mer frequency, TF over GST control)","1.28 fold enrichment (6-mer frequency, TF over GST control)","1.01 fold enrichment (6-mer frequency, TF over GST control)","1.17 fold enrichment (6-mer frequency, TF over GST control)","1.08 fold enrichment (6-mer frequency, TF over GST control)","1.16 fold enrichment (6-mer frequency, TF over GST control)","1.04 fold enrichment (6-mer frequency, TF over GST control)","1.05 fold enrichment (6-mer frequency, TF over GST control)","1 fold enrichment (6-mer frequency, TF over GST control)","1.09 fold enrichment (6-mer frequency, TF over GST control)",,"1.05 fold enrichment (6-mer frequency, TF over GST control)"
